Assay outcomes from PubChem BioAssay.
tim23-1 inh: growth inhibitors of tim23-1 mutant yeast; inhibition, % at 20 µM; 330,000 tested, 1.3% active; S. cerevisiae tim23-1 growth, BacTiter-Glo luminescence, 24 h; AID 463212;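 active = growth inhibition of the mutant yeast at or above 50%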;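 also: temperature-sensitive mutant grown at 25 °C; plate controls were DMSO-treated mutant yeast for no effect and medium wells lacking yeast for full effect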
tim10-1 inh: tim10-1 yeast growth inhibition | S. cerevisiae tim10-1 ts strain growth, BacTiter-Glo, 24 h | inhibition, % at 20 µM | 330,000 tested, 2.2% active | AID 463190;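 active = inhibition of at least 40%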;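 also: mutant grown at 25 °C; 0% = DMSO wells with yeast and 100% = wells holding no yeast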
NALP3 yeast inh: NALP3 inhibition in yeast | inhibition, % at 10 µM | 330,000 tested, 0.39% active | AID 2825 | Yeast reconstituted NLRP3/ASC/caspase-1, beta-gal luminescence, 24 h;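 active = inhibition of 50% or more; inactive = inhibition below 50%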;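 also: plate controls were induced DMSO wells for no effect and uninduced yeast grown without galactose for full effect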
TIM10 inh: growth inhibitors of TIM10 yeast strain; S. cerevisiae TIM10 strain growth, BacTiter-Glo luminescence, 24 h; inhibition, % at 10 µM; 330,000 tested, 1.4% active;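 active = inhibition of 40% or more at the single tested concentration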;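 also: wild-type TIM10 isogenic control strain grown at permissive 25 °C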
PfHsp90 set2: growth inhibition of yeast expressing Plasmodium Hsp90; inhibition, % at 9.4 µM; S. cerevisiae expressing PfHsp90, BacTiter-Glo ATP, 48 h; yeast lacking PDR1 and PDR3 efflux regulators; AID 504621; 310,000 tested, 0.32% active;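 active = every replicate shows inhibition above about 80%, whatever the replicate mean, limit read from the data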;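 also: 0% = DMSO neutral controls and 100% = 20 µM radicicol positive controls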
tim10 confirm: TIM10 yeast growth inhibition, confirmed | 4,600 tested, 63% active | shares compounds with TIM10 inh | S. cerevisiae tim10 strain growth, BacTiter-Glo luminescence, 24 h | inhibition, % at 10 µM | AID 463215;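 active = inhibition of yeast growth at or above a set limit in either of two replicates at 10 µM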;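 also: this counterscreen used the strain with wild-type TIM10; 0% = yeast with DMSO and 100% = medium wells lacking yeast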
Numbers without * were called inactive. Compounds with a hit are over-represented: about 3.7% of the library has one in this group of screens.

`CCC(=O)NC(=S)Nc1cccc(Cl)c1N1CCCCC1` gave tim23-1 inh 38, tim10-1 inh 37, NALP3 yeast inh -59, TIM10 inh 47*, PfHsp90 set2 -16 and tim10 confirm 38*.
`CCC(Cc1ccccc1)n1c(=S)[nH]c2ccccc2c1=O` (stereo not drawn) gave tim23-1 inh 24, tim10-1 inh 34, NALP3 yeast inh 18, TIM10 inh 50*, PfHsp90 set2 -37 and tim10 confirm 38*.
`Cc1ccc(S(=O)(=O)n2nc(OC(=O)c3cccs3)cc2N)cc1` gave tim23-1 inh 37, tim10-1 inh 34, NALP3 yeast inh -1, TIM10 inh 47*, PfHsp90 set2 -14 and tim10 confirm 18.
`O=S(=O)(CCN1CCCCC1)Oc1ccc(Cl)cc1Cl` gave tim23-1 inh 41, tim10-1 inh 37, NALP3 yeast inh 12, TIM10 inh 50*, PfHsp90 set2 5 and tim10 confirm 27.
CC1=C/C(=N\NC(=S)NCCc2ccccc2)CC(C)(C)C1 was read as tim23-1 inh 43, tim10-1 inh 33, NALP3 yeast inh 38, TIM10 inh 43*, PfHsp90 set2 -1 and tim10 confirm 17.
`Cc1ccc(-c2nnc(N(C)C(=O)c3cccnc3)s2)cc1` gave tim23-1 inh 46, tim10-1 inh 14, NALP3 yeast inh 37, TIM10 inh 42*, PfHsp90 set2 24 and tim10 confirm 8.
For C/C(=N\Nc1ccc(Cl)cc1)c1ccccn1 the results were tim23-1 inh 40, tim10-1 inh 32, NALP3 yeast inh 9, TIM10 inh 52*, PfHsp90 set2 4 and tim10 confirm 34*.
N=c1sccn1CC(=O)Nc1cccc(Oc2ccccc2)c1 was read as tim23-1 inh 8, tim10-1 inh 20, NALP3 yeast inh 10, TIM10 inh 18 and PfHsp90 set2 -3.
For COc1cc(C2=NOC(C(=O)N3CCCCCC3)C2)cc(OC)c1OC (stereo not drawn) the results were tim23-1 inh 15, tim10-1 inh -8, NALP3 yeast inh 14, TIM10 inh 5 and PfHsp90 set2 -5.
O=C1NC(CCc2ccccc2)C(=O)N1CCOc1ccccc1 (stereo not drawn) was read as tim23-1 inh 18, tim10-1 inh 0, NALP3 yeast inh 22, TIM10 inh 3 and PfHsp90 set2 3.
For CC(=O)c1cccc(N=Nc2c(C)[nH]c3ccccc23)c1 the results were tim23-1 inh 17, tim10-1 inh 21, NALP3 yeast inh 26, TIM10 inh 41*, PfHsp90 set2 -25 and tim10 confirm 29.
For CCOc1ccccc1NC(=O)CSc1cn[nH]n1 the results were tim23-1 inh -23, tim10-1 inh -19, NALP3 yeast inh 4, TIM10 inh -8 and PfHsp90 set2 9.
`Cc1cc(C)cc(OCC(=O)OC(C)C(=O)Nc2c(C)n(C)n(-c3ccccc3)c2=O)c1` (stereo not drawn) gave tim23-1 inh 8, tim10-1 inh 7, NALP3 yeast inh -5, TIM10 inh -4 and PfHsp90 set2 -26.
Cc1ccc(C(=O)C(C)Sc2nnc(N)s2)cc1 (stereo not drawn) was read as tim23-1 inh 20, tim10-1 inh 11, NALP3 yeast inh -5, TIM10 inh 6 and PfHsp90 set2 29.
`CN1CCc2c(OCC(=O)N3N=C(c4cccs4)CC3c3ccc(F)cc3)cccc2C1=O` (stereo not drawn) gave tim23-1 inh 43, tim10-1 inh 30, NALP3 yeast inh 2, TIM10 inh 40, PfHsp90 set2 -15 and tim10 confirm -26.
Screening O=C(CN(Cc1ccccc1Cl)C(=O)CNS(=O)(=O)c1ccc(F)cc1)NCC1CCCO1 (stereo not drawn) returned tim23-1 inh -1, tim10-1 inh -9, NALP3 yeast inh 15, TIM10 inh 13 and PfHsp90 set2 9.
Screening CCOC(=O)c1ccc(NC(=O)c2ccccc2[N+](=O)[O-])cc1 returned tim23-1 inh 12, tim10-1 inh 23, NALP3 yeast inh 19, TIM10 inh 18 and PfHsp90 set2 1.
For COC(=O)c1ccccc1N(C)S(=O)(=O)c1cc2c3c(c1)CCC(=O)N3CCC2 the results were tim23-1 inh 17, tim10-1 inh 4, NALP3 yeast inh 17, TIM10 inh 19 and PfHsp90 set2 -28.
Screening CCCC(C)c1nc(C(N)=O)c2[nH]c(=O)n(-c3ccc(OC)c(OC)c3)c2n1 (stereo not drawn) returned tim23-1 inh 7, tim10-1 inh 5, NALP3 yeast inh 5, TIM10 inh 5 and PfHsp90 set2 -19.
Screening CCC1CCCCN1C(=O)CSc1nnc2nc(C)cc(C)n12 (stereo not drawn) returned tim23-1 inh 3, tim10-1 inh 1, NALP3 yeast inh 13, TIM10 inh 43*, PfHsp90 set2 -23 and tim10 confirm -14.
For c1ccc2c(c1)c1ccccc1n1c(-c3ccc4c(c3)OCO4)nnc21 the results were tim23-1 inh 42, tim10-1 inh 37, NALP3 yeast inh 24, TIM10 inh 68*, PfHsp90 set2 -28 and tim10 confirm 8.
For N/C(=N\OC(=O)c1ccc(Cl)cc1)c1ccccn1 the results were tim23-1 inh 48, tim10-1 inh 37, NALP3 yeast inh 14, TIM10 inh 62* and tim10 confirm 47*.
Screening COc1ccc(C)cc1S(=O)(=O)n1nc(C)cc1C returned tim23-1 inh 9, tim10-1 inh 13, NALP3 yeast inh -18, TIM10 inh -3 and PfHsp90 set2 17.
For COc1cccc(C(=O)Nc2cccc3ccccc23)c1OC the results were tim23-1 inh 36, tim10-1 inh 25, NALP3 yeast inh 35, TIM10 inh -6 and PfHsp90 set2 19.
Cc1cccc(/C=N/n2c(C3CCCCC3)n[nH]c2=S)c1 was read as tim23-1 inh 33, tim10-1 inh 30, NALP3 yeast inh 33, TIM10 inh 40*, PfHsp90 set2 -4 and tim10 confirm 49*.
For COc1cc(-c2nnc(COc3ccc4cc(Br)ccc4c3)o2)cc(OC)c1OC the results were tim23-1 inh 19, tim10-1 inh 24, NALP3 yeast inh 3, TIM10 inh 13 and PfHsp90 set2 -10.
Cc1cc(C)c2c(=O)n(CC(=O)N3CCC(N4CCCCC4)CC3)sc2n1 was read as tim23-1 inh 14, tim10-1 inh 12, NALP3 yeast inh 3, TIM10 inh -4 and PfHsp90 set2 5.
O=C(NC(=S)N1CCc2ccccc21)c1ccccc1Br was read as tim23-1 inh 34, tim10-1 inh 24, NALP3 yeast inh 44, TIM10 inh 41*, PfHsp90 set2 -37 and tim10 confirm 31*.
`CCOc1ccc2nc3cc(NCc4ccc(OC)cc4)ccc3c(N)c2c1` gave tim23-1 inh 47, tim10-1 inh 38, NALP3 yeast inh 20, TIM10 inh 83*, PfHsp90 set2 4 and tim10 confirm 75*.
